For 21 compounds, outcome and activity results are on record in PubChem BioAssay AID651900 (Broad Institute, 2012).

The other results are listed elsewhere or left out. Activity calls are given as the source filed them. The rule behind the calls is not given here.

This assay can be described thus: cytotoxicity in NIH3T3 fibroblasts, dose response, cytotoxicity control, cell-based, plate reader, cherry-pick, two tests (AID 651900). As to conditions: activity: test 2 concentration series, at 26 µM; series mostly up to 26 µM.
`COCCNC(=O)C[C@H]1CC[C@@H]2[C@H](COc3ccc(NC(=O)Nc4cccc(F)c4)cc3C(=O)N2C)O1`: the outcome was “inactive”.

As for `CC(=O)c1ccc(N2CCN(C(=O)c3ccc4nc[nH]c4c3)CC2)cc1`, the outcome was “inactive” and the activity was -0.738%.

For the compound `O=C(c1ccncc1)N1CC[C@@H]2[C@H]1c1cc(Br)ccc1N[C@@H]2CO`, the outcome is “inactive”.

For the compound `Cc1nc(=O)c(-c2ccccc2)c(C)n1-c1ccc(Br)cc1`, the outcome was “inactive” and the activity was -4.55%.

As to `CS(=O)(=O)N1[C@H](C(=O)NCc2ccncc2)[C@@H](CO)[C@@H]2Cn3c(ccc(C4=CCCCC4)c3=O)[C@@H]21`, the outcome was “inactive”.

In the case of `C=C(C)CSc1nc(N)c2c3c(sc2n1)CCC3`, the outcome is “inactive” and the activity stood at 4.68%.

`Cn1c(=O)c2c(nc(OCc3cccnc3)n2Cc2ccccc2)n(C)c1=O`: the activity was -10.3% and the outcome is “inactive”.

Turning to `Cc1c2cnn(CC(=O)NCc3ccccn3)c(=O)c2c(C)n1Cc1ccc(Cl)cc1`, the outcome is “inactive” and the activity came out at 7.63%.

As for `O=C(CSc1n[nH]c(-c2cccnc2)n1)Nc1ccnc2ccccc12`, the activity is -10.2% and the outcome was “inactive”.

Regarding `COc1cc(-c2n[nH]c(=S)n2Cc2ccccc2)cc(OC)c1OC`, the activity worked out at 8.41% and the outcome is “inactive”.

Take `C=CCn1c(SCc2c(C(=O)OC)sc(N)c2C(=O)OC)nnc1-c1ccc(Cl)cc1`: the activity was -11.5% and the outcome is “inactive”.

With `Cc1c(OC(C)C(=O)NCC2CCC(C(=O)O)CC2)ccc2c1oc(=O)c1ccccc12` (configuration not stated), the activity was 1.67% and the outcome was “inactive”.

`CN1c2ccc(-c3ccccc3)cc2[C@H]2[C@H](CCN2C(=O)Cc2ccccn2)[C@H]1CO`: the outcome was “inactive”.

As to `CC(=O)CSc1nnc(CSc2ncccn2)n1C1CCCCC1`, the activity is 1.8% and the outcome is “inactive”.

Consider `Cc1ccc(Cc2c(C)nc3nc(SCC(=O)NCCN4CCOCC4)nn3c2C)cc1`, for which the activity is -6.78% and the outcome is “inactive”.

In the case of `CCC(CO)Oc1cc(NC(=O)c2cccc(F)c2)c2ncn(C(C)C)c2c1` (configuration not stated), the outcome was “inactive”.

In the case of `CCCOc1ccc2c3c(c(=O)oc2c1OCCC)CCC3`, the outcome was “inactive” and the activity was -3.77%.

With `Cc1nc2nc(SCC(=O)NCc3ccco3)nn2c(C)c1Cc1ccccc1`, the outcome is “inactive” and the activity is -7.64%.

As to `CC(=O)O[C@]1(C(C)=O)CC[C@H]2[C@@H]3C=C(C)C4=CC(=O)CC[C@]4(C)[C@H]3CC[C@@]21C`, the outcome is “inactive” and the activity was -6.83%.

As for `O=c1[nH]c(N2CCN(Cc3ccc4c(c3)OCO4)CC2)nc2c1CCCC2`, the activity came out at 6.08% and the outcome is “inactive”.

In the case of `CC1(C)CC(=O)C=C(c2ccc3ncccc3c2)C1`, the outcome was “inactive” and the activity is -5.48%.
